Holding throughout (conditions): mRNA level, 48 h; actives raise or lower the signal
Read-out in assay [1]: Peroxisomal acyl-coenzyme A oxidase 1 (ACOX1) gene, ACOX1 (gene 51)
Nature of the assay: LTEA_HepaRG_ACOX1: Life Technologies and Expression Analysis (LTEA) Assay for Peroxisomal acyl-coenzyme A oxidase 1 (ACOX1) gene using HepaRG (AID 2283467). Summed up:
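Human HepaRG hepatic cultures, 48 h treatment with test chemicals up to 100 uM. ACOX1 expression read by qRT-PCR relative to 0.5% DMSO vehicle.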

Read-out in assay [2]: Alkaline Phosphatase, Placental (ALPP) gene, ALPP (gene 250)
Nature of the assay: LTEA_HepaRG_ALPP: Life Technologies and Expression Analysis (LTEA) Assay for Alkaline Phosphatase, Placental (ALPP) gene using HepaRG (AID 2283468).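 On AC50: differentiated human HepaRG liver cells in serum-free induction medium; ALPP transcript by TaqMan qRT-PCR normalized to ACTB GAPDH and POLR2A.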 In a few lines:
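Expression of ALPP was quantified by qRT-PCR against three housekeeping genes in human HepaRG cultures treated for 48 h with an eight-point concentration series up to 100 uM. Activity in either direction was fitted relative to 0.5% DMSO.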

Read-out in assay [3]: Bcl-2 (BAD) gene, BAD (gene 572)
Nature of the assay: LTEA_HepaRG_BAD: Life Technologies and Expression Analysis (LTEA) Assay for Bcl-2 (BAD) gene using HepaRG (AID 2283469). In a few lines: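 Activity values reflect up- or down-regulation of BAD mRNA in human HepaRG hepatic cells treated 48 h in serum-free medium, with eight-point half-log dosing capped at 100 uM and 0.5% DMSO vehicle.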

Read-out in assay [4]: Bcl-2 (BAX) gene, BAX (gene 581)
Nature of the assay: LTEA_HepaRG_BAX: Life Technologies and Expression Analysis (LTEA) Assay for Bcl-2 (BAX) gene using HepaRG (AID 2283470). Summed up:
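qRT-PCR read-out of BAX mRNA, normalized to three housekeeping genes, after 48 h chemical exposure of human HepaRG cells in serum-free induction medium; eight-point half-log series, top 100 uM, 0.5% DMSO vehicle; bidirectional fit versus DMSO.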

Read-out in assay [5]: adenosine kinase (ADK) gene, ADK (gene 132)
Nature of the assay: LTEA_HepaRG_ADK: Life Technologies and Expression Analysis (LTEA) Assay for adenosine kinase (ADK) gene using HepaRG (AID 2283471). In a few lines: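 Differentiated HepaRG cells dosed 48 h in serum-free induction medium, 0.5% DMSO vehicle, eight half-log concentrations from 100 uM, in duplicate. ADK mRNA by TaqMan qRT-PCR normalised to ACTB, GAPDH, POLR2A; bidirectional fit versus DMSO.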

Read-out in assay [6]: Alpha-fetoprotein (AFP) gene, AFP (gene 174)
Kind of assay: LTEA_HepaRG_AFP: Life Technologies and Expression Analysis (LTEA) Assay for Alpha-fetoprotein (AFP) gene using HepaRG (AID 2283472). In a few lines:
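qRT-PCR (Fluidigm TaqMan) readout of AFP transcript, normalized to three housekeeping genes, fitted bidirectionally against 0.5% DMSO baseline. HepaRG cells received chemicals for 48 h in serum-free induction medium, top concentration 100 uM, half-log steps.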

Read-out in assay [7]: BCL2L11 (gene 10018)
Kind of assay: LTEA_HepaRG_BCL2L11: Life Technologies and Expression Analysis (LTEA) Assay for Bcl-2 (BCL2L11) gene using HepaRG (AID 2283473). Summed up:
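Cells were plated, cultured 48 h, switched to serum-free induction medium, then dosed in duplicate for 48 h at eight half-log concentrations up to 100 uM. Lysates underwent RNA isolation and TaqMan qRT-PCR; gain or loss versus DMSO was fitted.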

Read-out in assay [8]: Apolipoprotein A-V (APOA5) gene, APOA5 (gene 116519)
Kind of assay: LTEA_HepaRG_APOA5: Life Technologies and Expression Analysis (LTEA) Assay for Apolipoprotein A-V (APOA5) gene using HepaRG (AID 2283474). Summed up: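 Human liver HepaRG cells are treated 48 h with test chemicals (100 uM top, half-log dilutions, 0.5% DMSO). APOA5 mRNA induction or loss is measured by qRT-PCR relative to vehicle.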

Read-out in assay [9]: Apoptosis regulator Bcl-2 (Homo sapiens) (UniProt P10415)
Kind of assay: LTEA_HepaRG_BCL2: Life Technologies and Expression Analysis (LTEA) Assay for Bcl-2 gene using HepaRG (AID 2283475). Summed up: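 qRT-PCR read-out (Fluidigm TaqMan) of BCL2 transcript, normalised to three housekeeping genes, after 48 h chemical exposure of HepaRG cells; 8-point half-log series, top 100 uM, 0.5% DMSO vehicle. Gain or loss of signal fitted relative to DMSO baseline.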

Read-out in assay [10]: Bcl-2 (BID) gene, BID (gene 637)
Kind of assay: LTEA_HepaRG_BID: Life Technologies and Expression Analysis (LTEA) Assay for Bcl-2 (BID) gene using HepaRG (AID 2283476). Summed up: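 HepaRG, 48 h exposure, 8-pt half-log series, top 100 uM, 0.5% DMSO vehicle, duplicates. Readout: BID mRNA by TaqMan qRT-PCR; housekeeping-normalized; bidirectional curve fit vs DMSO baseline.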

Read-out in assay [11]: Caspase-3 (Homo sapiens) (UniProt P42574)
Nature of the assay: LTEA_HepaRG_CASP3: Life Technologies and Expression Analysis (LTEA) Assay for cysteine-aspartic acid protease (CASP3) using HepaRG (AID 2283477). Summed up: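 In HepaRG liver cells dosed for 48 h at up to 100 uM (eight-point, duplicate), CASP3 expression changes are scored by qRT-PCR. Activity is fitted in both directions with 0.5% DMSO as baseline.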

Read-out in assay [12]: Cytochrome P450 (CYP24A1), CYP24A1 (gene 1591)
Nature of the assay: LTEA_HepaRG_CYP24A1: Life Technologies and Expression Analysis (LTEA) Assay for Cytochrome P450 (CYP24A1) using HepaRG (AID 2283478). Summed up: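 Human liver HepaRG cultures receive each chemical for 48 h across an eight-point half-log series topping at 100 uM in 0.5% DMSO. Induction or suppression of CYP24A1 mRNA is scored relative to vehicle after housekeeping-gene normalization.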

Read-out in assay [13]: Cytochrome P450 (CYP1A2), CYP1A2 (gene 1544)
Nature of the assay: LTEA_HepaRG_CYP1A2: Life Technologies and Expression Analysis (LTEA) Assay for Cytochrome P450 (CYP1A2) using HepaRG (AID 2283479).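 On AC50: TaqMan qRT-PCR transcript level normalized to ACTB GAPDH and POLR2A.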 Summed up: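 Assesses CYP1A2 mRNA in human HepaRG liver cells after 48 h chemical exposure at up to 100 uM. Values come from qRT-PCR with bidirectional curve fitting relative to DMSO.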

Read-out in assay [14]: cysteine-aspartic acid protease (CASP8), CASP8 (gene 841)
Kind of assay: LTEA_HepaRG_CASP8: Life Technologies and Expression Analysis (LTEA) Assay for cysteine-aspartic acid protease (CASP8) using HepaRG (AID 2283480). In a few lines:
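Concentration-response in duplicate up to 100 uM (half-log steps, 0.5% DMSO) on differentiated HepaRG cultures for 48 h. Expression change of CASP8 mRNA is determined by TaqMan qRT-PCR with housekeeping-gene normalization.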

Read-out in assay [15]: Cytochrome P450 2C19 (Homo sapiens) (UniProt P33261)
Kind of assay: LTEA_HepaRG_CYP2C19: Life Technologies and Expression Analysis (LTEA) Assay for CYP2C19 using HepaRG (AID 2283482). Summed up: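 Human HepaRG liver cells received test chemicals for 48 h (highest 100 uM, half-log dilutions in 0.5% DMSO). CYP2C19 mRNA induction or loss is read by multiplexed qRT-PCR and fitted in both directions versus vehicle.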

Read-out in assay [16]: CYP2C8 (gene 1558)
Kind of assay: LTEA_HepaRG_CYP2C8: Life Technologies and Expression Analysis (LTEA) Assay for CYP2C8 using HepaRG (AID 2283483). Summed up:
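This is a transcriptional endpoint in HepaRG cultures: 48 h exposure, highest concentration 100 uM. CYP2C8 mRNA is quantified by TaqMan qRT-PCR.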

Read-out in assay [17]: CYP2C9 (gene 1559)
Kind of assay: LTEA_HepaRG_CYP2C9: Life Technologies and Expression Analysis (LTEA) Assay for CYP2C9 using HepaRG (AID 2283484). In a few lines:
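Eight-point concentration-response (highest 100 uM, half-log dilutions) in HepaRG cells for 48 h; CYP2C9 expression by qRT-PCR normalized to ACTB, GAPDH, POLR2A. Bidirectional fit, DMSO baseline.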

Read-out in assay [18]: CYP2E1 (gene 1571)
Nature of the assay: LTEA_HepaRG_CYP2E1: Life Technologies and Expression Analysis (LTEA) Assay for CYP2E1 using HepaRG (AID 2283485). In a few lines:
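CYP2E1 transcript was measured by TaqMan qRT-PCR in human HepaRG cultures after 48 h chemical exposure (top 100 uM, half-log steps, 0.5% DMSO vehicle). Housekeeping-gene normalization; gain or loss fitted relative to DMSO baseline.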

Read-out in assay [19]: CYP4A11 (gene 1579)
Kind of assay: LTEA_HepaRG_CYP4A11: Life Technologies and Expression Analysis (LTEA) Assay for CYP4A11 using HepaRG (AID 2283486). In a few lines:
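Readout is CYP4A11 mRNA induction or suppression (qRT-PCR, ACTB/GAPDH/POLR2A normalization) in human HepaRG cells after 48 h chemical treatment, concentrations to 100 uM in 0.5% DMSO, fitted bidirectionally against vehicle.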

Read-out in assay [20]: Cytochrome P450 (CYP2B6), CYP2B6 (gene 1555)
Nature of the assay: LTEA_HepaRG_CYP2B6: Life Technologies and Expression Analysis (LTEA) Assay for Cytochrome P450 (CYP2B6) using HepaRG (AID 2283481). In a few lines:
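Using 48 h treatment of HepaRG cells in serum-free induction medium, concentrations spanned half-log steps from 100 uM in 0.5% DMSO vehicle. CYP2B6 mRNA induction or loss is scored by qRT-PCR against DMSO.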

Activity calls are given as the source filed them. How the source made its calls: active means hit-call score of the fitted dose curve at least 0.9, where 1 is the maximum; inactive means score below 0.9.

Chain of Apoptosis regulator Bcl-2 (Homo sapiens) (P10415 whole entry, looked up): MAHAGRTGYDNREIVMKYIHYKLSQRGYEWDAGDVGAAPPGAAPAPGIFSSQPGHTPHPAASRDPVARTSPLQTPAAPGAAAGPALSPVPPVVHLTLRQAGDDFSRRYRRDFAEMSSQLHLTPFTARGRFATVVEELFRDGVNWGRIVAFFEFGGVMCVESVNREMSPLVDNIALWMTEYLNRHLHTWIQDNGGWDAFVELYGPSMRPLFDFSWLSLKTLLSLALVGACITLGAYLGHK
Chain of Caspase-3 (Homo sapiens) (P42574 whole entry, looked up): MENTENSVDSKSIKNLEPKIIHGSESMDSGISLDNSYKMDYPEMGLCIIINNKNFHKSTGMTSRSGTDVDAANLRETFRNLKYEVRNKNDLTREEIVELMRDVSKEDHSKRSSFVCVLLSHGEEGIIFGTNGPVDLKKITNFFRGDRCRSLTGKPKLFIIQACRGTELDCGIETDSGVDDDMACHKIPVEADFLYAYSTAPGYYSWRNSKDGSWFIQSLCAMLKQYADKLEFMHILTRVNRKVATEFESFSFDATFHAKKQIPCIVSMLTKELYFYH
Chain of Cytochrome P450 2C19 (Homo sapiens) (P33261 whole entry, looked up): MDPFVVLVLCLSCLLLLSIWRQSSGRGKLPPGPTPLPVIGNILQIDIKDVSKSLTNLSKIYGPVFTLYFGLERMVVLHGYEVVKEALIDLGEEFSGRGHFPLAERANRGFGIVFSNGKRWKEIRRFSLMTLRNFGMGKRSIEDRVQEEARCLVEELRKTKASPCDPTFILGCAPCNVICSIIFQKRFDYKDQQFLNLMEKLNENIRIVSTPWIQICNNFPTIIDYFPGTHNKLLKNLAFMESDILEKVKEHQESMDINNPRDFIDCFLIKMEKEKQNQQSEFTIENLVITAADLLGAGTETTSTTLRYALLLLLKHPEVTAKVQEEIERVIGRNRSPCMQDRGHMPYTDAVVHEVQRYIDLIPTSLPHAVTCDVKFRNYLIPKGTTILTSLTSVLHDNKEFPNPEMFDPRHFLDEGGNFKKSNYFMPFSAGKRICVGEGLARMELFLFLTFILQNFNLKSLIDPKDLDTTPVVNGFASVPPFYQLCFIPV

For orientation: AC50 means the concentration giving half of the maximal activity seen. Consider `Cc1cc(Cc2ccc(N)c(C)c2)ccc1N`, for which the result in assay [1], in [2], in assay [3], in assay [4], in assay [5] and in assay [6] was inactive. Besides, the compound was called inactive in assay [7], in assay [8], in [9], in assay [10], in assay [11] and in assay [12]. In addition, the call in [14], in assay [16], in [17] and in [19] was inactive. For the same compound, the values for the AC50 in [13], in [15] and in [18] were 50 µM (active), 11.5 µM (active) and 24.6 µM (active), respectively.

For `COC(=O)CCCC(=O)OC`, the compound was called inactive in [1], in assay [2], in [3], in [4], in assay [5] and in assay [6]. Also, the compound was called inactive in [7], in assay [8], in assay [9], in assay [10], in [11] and in assay [12]. Also, the call in [13], in [14], in assay [20], in assay [15], in assay [16] and in [17] was inactive. Moreover, the compound was classed as inactive in [18] and in assay [19].

Regarding `CN(C)C(=O)NC1(c2ccccc2)CCN(CCC[C@]2(c3ccc(Cl)c(Cl)c3)CCCN(C(=O)c3ccccc3)C2)CC1`, the outcome in assay [1], in [3], in assay [6], in [7], in assay [9] and in assay [10] was inactive. In addition, the outcome in [11], in assay [12], in [13], in assay [14] and in [16] was inactive. Besides, the AC50 in assay [2] was 24 µM (active); in assay [4], 19.6 µM (active); in assay [5], 12.5 µM (active); in assay [8] it was 21.3 µM (active); in assay [15] it was 23.6 µM (active); in assay [17], 19.7 µM (active). Also, the AC50 in assay [18] is 17.7 µM (active); in [19], 23.6 µM (active).

These data come from PubChem BioAssay (EPA / NIEHS).
